Data as given in PubChem BioAssay (NCI).
About 79,000 compounds went through this panel and 15% of them were active in at least one assay; those are over-represented in the sample as a whole. The source made the active and inactive calls. No stated cut-off is given here; in the data, active means growth inhibition above about 70%; inactive means the rest.

What was measured:
[1] = NCI Yeast Anticancer Drug Screen. Data for the rad50 strain (AID 155);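 further: 0% = growth of vehicle-only cultures of the same strain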; conditions: S. cerevisiae rad50 strain growth inhibition; at 50.0 µM; active compounds read high
Outline: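 Readout: growth inhibition relative to vehicle-treated cultures. Compound exposure was carried out in a genetically defined yeast strain deficient in DNA damage repair.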

[2] = NCI Yeast Anticancer Drug Screen. Data for the mec2-1 strain (AID 157); conditions: S. cerevisiae mec2-1 strain, at 50.0 µM, active compounds read high
Outline: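 Vehicle-treated cultures served as reference for growth inhibition of compound-exposed mec2-1 yeast.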

[3] = NCI Yeast Anticancer Drug Screen. Data for the sgs1 mgt1 strain (AID 161);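 further: 0% = growth of cultures given vehicle only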; conditions: S. cerevisiae sgs1 mgt1 strain, at 50.0 µM, active compounds read high
Outline: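 Mutant yeast exposed to compound; growth scored against vehicle-only wells.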

[4] = NCI Yeast Anticancer Drug Screen. Data for the cln2 rad14 strain (AID 165);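 further: 0% = growth equal to vehicle treated cultures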; conditions: S. cerevisiae cln2 rad14 strain, at 50.0 µM, active compounds read high
Outline: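 Each compound was tested on cln2 rad14 yeast. Inhibition of growth was calculated against vehicle-exposed controls.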

[5] = NCI Yeast Anticancer Drug Screen. Data for the bub3 strain (AID 167); conditions: S. cerevisiae bub3 mutant strain, at 50.0 µM, active compounds read high
Outline: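 Readout: yeast growth inhibition, expressed relative to vehicle-only wells. The test organism is a mutant strain from a panel with lesions in DNA repair or checkpoint genes.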

[6] = NCI Yeast Anticancer Drug Screen. Data for the mlh1 rad18 strain (AID 175); conditions: S. cerevisiae mlh1 rad18 strain growth inhibition; at 50.0 µM; active compounds read high
Outline: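 Vehicle-treated cultures served as the reference for growth inhibition in a yeast strain carrying DNA damage repair alterations exposed to each compound.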

Measured: growth inhibition

O=C(O)C(c1ccccc1)C(O)c1ccccc1 (centres undefined)
inactive: [1] 5.35% | [2] -21.4% | [3] -22.7% | [4] -26.1% | [5] -30.4% | [6] -7.45%

C=CC(=O)OCCCCCCCC
inactive: [1] 5.4% | [2] -14.3% | [3] -29.4% | [4] -34.5% | [5] 2.4% | [6] 2.85%

CCOC(=O)Nc1nn[nH]n1
inactive: [1] 7.75% | [2] 1.35% | [3] 32% | [4] 4.15% | [5] -4.95% | [6] 3.65%

COCCOC(=O)c1ccc(C(C)C)cc1
inactive: [1] 8.8% | [2] 0.35% | [3] 0.2% | [4] -9.35% | [5] 2.75% | [6] -0.45%

CN(C)c1ccc2nc3ccc(=N)cc-3sc2c1
inactive: [1] 4.55% | [2] -19.1% | [3] 18.6% | [4] 7.45% | [5] -15.2% | [6] 22.4%

COCCCNC(=O)c1nnn2c1nc(N)c1cc(Cl)ccc12
inactive: [1] -2.65% | [2] 2.75% | [3] 25.6% | [4] 3.2% | [5] 23.6% | [6] 10.6%

N#CCCN(CCCN1CCOCC1)CN1C(=O)c2ccccc2C1=O
inactive: [1] 5.8% | [2] 9.15% | [3] 35.5% | [4] 5.8% | [5] 34.6% | [6] 19.4%

CCOC(=O)C(C#N)Cc1ccccc1 (centres undefined)
inactive: [1] -0.85% | [2] -2.15% | [3] -3.85% | [4] -14.2% | [5] -1.6% | [6] -3.35%

O=C1OC[C@H]2[C@H](c3ccc(O)c(O)c3)c3cc(O)c(O)cc3C[C@H]12
inactive: [1] 24.9% | [2] -2.45% | [3] 23.9% | [4] 15.8% | [5] 23.7% | [6] 10.9%

N#CC(=Nc1cccc(F)c1)C1=C(O)c2ccccc2C1=O
inactive: [1] 11.6% | [2] -2.6% | [3] 22.4% | [4] 27.6% | [5] 20.5% | [6] 18.8%

O=C(Nc1ccccc1)OCCc1ccccc1
inactive: [1] 45.3% | [2] 37.8% | [3] 27.4% | [4] 42.9% | [5] 37.6% | [6] 34.2%

CSc1[nH]c(=O)ncc1F
inactive: [1] 4.15% | [2] 4.1% | [3] 3.2% | [4] -4.15% | [5] -2.3% | [6] -7.45%

O=c1[nH][nH]c(=O)c2cc([N+](=O)[O-])ccc12
inactive: [1] 32.9% | [2] 11.6% | [3] 1.7% | [4] -67.7% | [5] -15% | [6] 18.1%

CC12CC3CC1C(C(=O)O2)C3C(=O)O (centres undefined)
inactive: [1] -20.6% | [2] -27.5% | [3] -25.8% | [4] 5.85% | [5] -7.2% | [6] -8.8%

CCCCCCCCCCCCCCCCC1CC(=O)OC1=O (centres undefined)
inactive: [1] -4.35% | [2] -12.2% | [3] 5.9% | [4] 4.3% | [5] -11.3% | [6] 4.55%

CC(=O)c1cc2c(cc1F)C(C)(C)CCC2(C)C
inactive: [1] -23.2% | [2] -30.4% | [3] -19.1% | [4] -32.5% | [5] -20.1% | [6] -18.6%

COC(=O)c1cc(-c2ccc(Cl)c(Cl)c2)[nH]c(=O)c1C#N
inactive: [1] -16.9% | [2] -18.9% | [3] -27.9% | [4] 21.7% | [5] -21.9% | [6] 18.6%

O=C(Cc1nc2ccc([N+](=O)[O-])cc2nc1CC(=O)c1cccnc1)c1cccnc1
inactive: [1] 14.3% | [2] 10.5% | [3] -1.35% | [4] 15.2% | [5] -3.85% | [6] 9.6%

c1cc2cccc3c4cccc5cccc(c(c1)c23)c54
inactive: [1] -18.9% | [2] -22.6% | [3] -17.9% | [4] 10.8% | [5] -4.15% | [6] -15.4%

CSC(=N\N=C\c1ccc(N(C)C)cc1)/N=C/N(C)C
inactive: [1] -4.3% | [2] -8.15% | [3] 6.05% | [4] 7.65% | [5] 18.6% | [6] 25.1%

NC(=O)NC(=O)c1ccc(Cl)cc1
inactive: [1] 14.8% | [2] -7.05% | [3] 19.2% | [4] 29.1% | [5] -1.05% | [6] 11.3%

O=[N+]([O-])c1cccc2nsnc12
inactive: [1] 63.5% | [2] 30.6% | [3] 53.8% | [4] 16.6% | [5] -8.15% | [6] 43.6%

COc1cc(/C=C(\C#N)C(=O)c2ccccc2)ccc1OCc1ccccc1
inactive: [1] -1.1% | [2] -18.8% | [3] -15.2% | [4] 1.25% | [5] -26.7% | [6] -18%

C=CCNc1nnc(C)s1
inactive: [1] 14.9% | [2] 19.7% | [3] -21.6% | [4] -16.2% | [5] -15% | [6] -5.35%

CC1(C)N=C(N)N=C(N)N1c1cccc(Br)c1
inactive: [1] -14.3% | [2] -14.4% | [3] -13.1% | [4] 7.15% | [5] -0.95% | [6] 2.3%

CC1CC(O)CC(C)(C)C1 (centres undefined)
inactive: [1] 5.55% | [2] -10.1% | [3] 1.35% | [4] -25.4% | [5] 2.2% | [6] -4.25%

CCOC(=O)c1cc(/C=C/c2ccc(Cl)cc2Cl)on1
inactive: [1] -31.4% | [2] -52.7% | [3] -43% | [4] -41.1% | [5] -36.1% | [6] -45.5%

O=C1OC(=O)C2C1C1(Cl)C(Cl)=C(Cl)C2(Cl)C2C(=O)OC(=O)C21 (centres undefined)
inactive: [1] 2.45% | [2] 12.4% | [3] 17.9% | [4] -9.45% | [5] 25.3% | [6] -1.75%

Cc1cc2nc(CO)[nH]c2cc1C
inactive: [1] -2.95% | [2] -40% | [3] -24.2% | [4] 7.55% | [5] -5.65% | [6] 1.8%

CCOC(=O)c1cc2cccc(OC)c2oc1=O
inactive: [1] 6.15% | [2] 3.45% | [3] -5.65% | [4] -4.75% | [5] 12.8% | [6] -0.2%

Cc1cccc(C(=O)N(C(C)C)C(C)C)c1
inactive: [1] -0.9% | [2] -4.95% | [3] -4.25% | [4] -50.8% | [5] 26.2% | [6] -0.35%

CCN(CC)CCCC(C)Nc1ccnc(/C=C/c2ccc(Cl)cc2)c1 (centres undefined)
inactive: [1] 2.75% | [2] -1.2% | [3] -16.1% | [4] -2.55% | [5] -39.5% | [6] -19%

C/C(=N\NC(=O)c1ccccc1N)c1ccccc1O
inactive: [1] 6.15% | [2] -7.75% | [3] 26.6% | [4] 4.5% | [5] 26.1% | [6] 21.7%

COc1cc2nn(-c3ccccc3N)nc2cc1OC
inactive: [1] 19.4% | [2] 36.6% | [3] 48.2% | [4] 14.7% | [5] 52.2% | [6] 29.9%

Cc1cc(=O)[nH]c(NN=C2CCCC2)n1
inactive: [1] -27.9% | [2] -52.5% | [3] -35.4% | [4] -2.6% | [5] -33.5% | [6] -27.1%

Oc1ccccc1-c1nnco1
inactive: [1] -1.9% | [2] -13.8% | [3] 0.35% | [4] 4.35% | [5] -2.15% | [6] -8.7%

COC(=O)c1cccnc1
inactive: [1] 6.65% | [2] -3.85% | [3] -0.35% | [4] 7.2% | [5] -23.8% | [6] -1.2%

O=C(CCl)Nc1ccc2c(c1)C(=O)c1ccc(NC(=O)CCl)cc1C2=O
inactive: [1] 6.3% | [2] -4.85% | [3] 4.15% | [4] 1.7% | [5] -21.2% | [6] 21.9%

Cc1cc(N)c(S(=O)(=O)O)c(N)c1
inactive: [1] -31.9% | [2] 5.65% | [3] -4% | [4] -15.1% | [5] 11.8% | [6] -57.8%
